Test results as given in PubChem BioAssay (EPA / NIEHS).
Records with an inconclusive call do not appear. Calls of active or inactive are those of the source. How the source made its calls, unless noted: active means hit-call score of the fitted dose curve at least 0.9, where 1 is the maximum; inactive means score below 0.9.

Columns and labels:
[1] = target: Retinoic acid receptor RXR-alpha (Homo sapiens) (UniProt P19793); test: ATG_RXRa_TRANS: Attagene TRANS-FACTORIAL HepG2 Assay for human Retinoid X Receptor alpha (RXRa) (AID 2283012; active means hit-call score of the fitted dose curve at least 0.9, where 1 is the maximum)
Retinoic acid receptor RXR-alpha (Homo sapiens), sequence (P19793 whole entry, looked up, the tested form may be a part): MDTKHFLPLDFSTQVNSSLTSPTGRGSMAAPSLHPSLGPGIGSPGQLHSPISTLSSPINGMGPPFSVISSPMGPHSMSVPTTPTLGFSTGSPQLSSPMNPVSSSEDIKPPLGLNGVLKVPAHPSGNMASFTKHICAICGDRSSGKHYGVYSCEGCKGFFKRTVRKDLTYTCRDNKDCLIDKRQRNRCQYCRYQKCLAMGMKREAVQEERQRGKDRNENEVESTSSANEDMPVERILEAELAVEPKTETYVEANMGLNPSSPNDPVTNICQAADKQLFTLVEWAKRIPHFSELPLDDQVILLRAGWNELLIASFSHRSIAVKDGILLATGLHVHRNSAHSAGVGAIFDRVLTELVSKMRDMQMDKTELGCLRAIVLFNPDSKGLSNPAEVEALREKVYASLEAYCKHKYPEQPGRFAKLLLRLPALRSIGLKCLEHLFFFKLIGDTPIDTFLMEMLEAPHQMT
Method in brief: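 Cells (HepG2) carried transiently transfected GAL4-responsive reporter units. Following a 24 h chemical incubation, reporter mRNA induction was read via RT-PCR fragment analysis; DMSO served as negative control and baseline.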

[2] = target: human Retinoid X Receptor beta (RXRb), RXRB (gene 6257) (UniProt P28702); test: ATG_RXRb_TRANS: Attagene TRANS-FACTORIAL HepG2 Assay for human Retinoid X Receptor beta (RXRb) (AID 2283013; active means hit-call score of the fitted dose curve at least 0.9, where 1 is the maximum)
human Retinoid X Receptor beta (RXRb), RXRB (gene 6257), sequence (P28702 whole entry, looked up): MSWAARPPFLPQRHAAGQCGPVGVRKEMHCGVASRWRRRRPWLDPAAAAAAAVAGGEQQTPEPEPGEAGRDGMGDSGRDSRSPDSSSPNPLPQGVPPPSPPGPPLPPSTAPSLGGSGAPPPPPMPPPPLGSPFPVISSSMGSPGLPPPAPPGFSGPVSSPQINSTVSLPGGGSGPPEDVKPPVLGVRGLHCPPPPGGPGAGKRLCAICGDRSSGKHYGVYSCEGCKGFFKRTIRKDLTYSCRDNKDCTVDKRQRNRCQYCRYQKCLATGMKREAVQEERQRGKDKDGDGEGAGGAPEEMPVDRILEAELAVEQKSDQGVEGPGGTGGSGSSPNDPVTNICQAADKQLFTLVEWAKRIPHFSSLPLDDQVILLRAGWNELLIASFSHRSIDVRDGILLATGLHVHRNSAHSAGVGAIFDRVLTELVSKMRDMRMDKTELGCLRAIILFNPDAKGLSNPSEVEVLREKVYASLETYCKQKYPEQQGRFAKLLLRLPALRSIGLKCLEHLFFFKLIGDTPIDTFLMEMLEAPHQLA
Method in brief: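 Multiplexed TRANS reporter assay in HepG2; 24 h dosing; reporter mRNA by RT-PCR/CE fluorescence; gain-of-signal relative to DMSO.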

[3] = target: human Thyroid Receptor alpha (THRa1), THRA (gene 7067) (UniProt P10827); test: ATG_THRa1_TRANS: Attagene TRANS-FACTORIAL HepG2 Assay for human Thyroid Receptor alpha (THRa1) (AID 2283014; active means hit-call score of the fitted dose curve at least 0.9, where 1 is the maximum)
human Thyroid Receptor alpha (THRa1), THRA (gene 7067), sequence (P10827 whole entry, looked up, the tested form may be a part): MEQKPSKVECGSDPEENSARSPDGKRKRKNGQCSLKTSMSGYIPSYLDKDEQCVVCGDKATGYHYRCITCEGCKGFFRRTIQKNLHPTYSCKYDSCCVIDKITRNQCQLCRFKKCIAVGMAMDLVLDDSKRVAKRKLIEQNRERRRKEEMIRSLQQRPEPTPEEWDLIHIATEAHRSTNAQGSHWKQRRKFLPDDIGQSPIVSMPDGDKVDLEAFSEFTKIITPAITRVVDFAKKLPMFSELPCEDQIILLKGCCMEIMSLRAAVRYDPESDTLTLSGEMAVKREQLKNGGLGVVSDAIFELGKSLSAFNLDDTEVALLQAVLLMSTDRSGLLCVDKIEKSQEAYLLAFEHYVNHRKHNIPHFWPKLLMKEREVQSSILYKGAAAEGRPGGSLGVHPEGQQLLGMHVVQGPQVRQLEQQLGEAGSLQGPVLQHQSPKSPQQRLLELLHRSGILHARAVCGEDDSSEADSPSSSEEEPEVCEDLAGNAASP
Method in brief: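 First, HepG2 cells receive multiple GAL4-UAS reporter units and the chimeric receptor. They are then dosed for 24 h, after which RNA is reverse-transcribed, amplified, labelled, HpaI-cut and sized by capillary electrophoresis; gain relative to DMSO is scored.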

[4] = target: human Vitamin D Receptor (VDR), VDR (gene 7421) (UniProt P11473); test: ATG_VDR_TRANS: Attagene TRANS-FACTORIAL HepG2 Assay for human Vitamin D Receptor (VDR) (AID 2283022; active means hit-call score of the fitted dose curve at least 0.9, where 1 is the maximum)
human Vitamin D Receptor (VDR), VDR (gene 7421), sequence (P11473 whole entry, looked up, the tested form may be a part): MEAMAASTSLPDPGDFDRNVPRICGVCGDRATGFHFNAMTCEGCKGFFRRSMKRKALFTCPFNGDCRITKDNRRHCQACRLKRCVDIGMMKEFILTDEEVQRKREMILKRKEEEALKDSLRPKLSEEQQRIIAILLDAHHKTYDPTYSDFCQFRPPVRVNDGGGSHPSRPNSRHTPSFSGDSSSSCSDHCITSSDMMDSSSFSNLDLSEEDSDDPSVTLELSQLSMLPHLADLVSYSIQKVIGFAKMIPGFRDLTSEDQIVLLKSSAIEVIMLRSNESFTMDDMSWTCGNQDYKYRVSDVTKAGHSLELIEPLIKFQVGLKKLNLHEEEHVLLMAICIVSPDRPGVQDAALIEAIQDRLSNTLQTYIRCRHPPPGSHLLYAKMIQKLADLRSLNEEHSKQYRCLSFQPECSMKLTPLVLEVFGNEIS
Method in brief: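 Fluorescence of labelled reporter cDNA fragments, resolved by capillary electrophoresis, gives mRNA induction after 24 h treatment of HepG2 cells carrying transfected Gal4-fusion reporter units. Activity is fitted in the positive direction with DMSO as baseline.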

[5] = read-out: E-selectin (Homo sapiens) (UniProt P16581); test: BSK_3C_Eselectin: BioMAP Diversity Plus: 3C Assay for Eselectin Biomarker Activity (AID 2283015); settings: primary human endothelial cells (HUVEC); actives raise or lower the signal
Method in brief: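 Human vascular endothelium from umbilical vein is exposed to test chemicals for 24 h. E-selectin levels are read by ELISA and compared with DMSO controls.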

[6] = read-out: Interleukin-1 alpha (IL1a), IL1A (gene 3552); test: BSK_BE3C_IL1a: BioMAP Diversity Plus: BE3C Assay for Interleukin-1 alpha (IL1a) Biomarker Activity (AID 2283016); settings: primary human bronchial epithelial cells; actives raise or lower the signal
Method in brief: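 Cultures of primary human bronchial epithelial cells receive test chemical. After 24 h, IL-1a is quantified by ELISA, while parallel wells are fixed in TCA and SRB-stained for total protein. Changes in either direction are fitted relative to DMSO.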

[7] = read-out: Monocyte Chemoattractant Protein-1 (MCP1), CCL2 (gene 6347); test: BSK_3C_MCP1: BioMAP Diversity Plus: 3C Assay for Monocyte Chemoattractant Protein-1 (MCP1) Biomarker Activity (AID 2283017); settings: primary human endothelial cells (HUVEC); actives raise or lower the signal
Method in brief: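 Endothelial cells from human umbilical vein are dosed with chemical, cultured 24 h, then assayed for MCP-1 by ELISA; both increases and decreases are modelled against DMSO controls.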

[8] = read-out: Monocyte Chemoattractant Protein-1 (MCP1), CCL2 (gene 6347); test: BSK_4H_MCP1: BioMAP Diversity Plus: 4H Assay for Monocyte Chemoattractant Protein-1 (MCP1) Biomarker Activity (AID 2283018); settings: primary human endothelial cells (HUVEC); actives raise or lower the signal
Method in brief: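 Readout: MCP-1 ELISA on compound-treated HUVEC, sampled 24 h post-dosing. Baseline and negative control DMSO; bidirectional fit. Overt toxicity checked alongside by sulforhodamine B protein staining at time of biomarker measurement.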

[9] = read-out: Interleukin-8 (IL8), CXCL8 (gene 3576); test: BSK_3C_IL8: BioMAP Diversity Plus: 3C Assay for Interleukin-8 (IL8) Biomarker Activity (AID 2283020); settings: primary human endothelial cells (HUVEC); actives raise or lower the signal
Method in brief: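 Human vascular endothelial cells (umbilical vein) in the 3C system; IL-8 level detected by ELISA at 24 h post-dose, with DMSO as baseline.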

[10] = read-out: Monokine induced gamma interferon (MIG), CXCL9 (gene 4283); test: BSK_3C_MIG: BioMAP Diversity Plus: 3C Assay for Monokine induced gamma interferon (MIG) Biomarker Activity (AID 2283021); settings: primary human endothelial cells (HUVEC); actives raise or lower the signal;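 on AC50: MIG protein level measured by immunoassay in the treated endothelial cultures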
Method in brief: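 After 24 h of treatment, human umbilical vein endothelial cultures (3C system) had their MIG biomarker level determined by ELISA, with DMSO serving as negative control.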

[11] = BSK_3C_SRB: Viability Assessment in the BioMAP Diversity Plus: 3C Assay (AID 2283023); settings: primary human endothelial cells (HUVEC);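 further: cells read 24 h after compound dosing; fitted both ways against DMSO so a hit may be signal rise or drop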
Method in brief: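 Cells were dosed with chemical, cultured 24 h, fixed with 10% TCA, stained with 0.1% SRB and read at 560 nm. Human umbilical vein endothelium was used; DMSO served as negative control and baseline.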

[12] = BSK_3C_Vis: BioMAP Diversity Plus: 3C Assay for Morphology Visualization (AID 2283025); settings: primary human endothelial cells (HUVEC);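 further: fitted both ways so gain or loss versus DMSO counts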;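 on AC50: light microscopy image of cell morphology used as background control; cells imaged 24 h after dosing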
Method in brief: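 Endothelial cells from human umbilical vein were treated with test chemicals for 24 h and inspected by light microscopy for changes in cell conformation.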

[13] = read-out: Pselectin, SELP (gene 6403); test: BSK_4H_Pselectin: BioMAP Diversity Plus: 4H Assay for Pselectin Biomarker Activity (AID 2283026); settings: primary human endothelial cells (HUVEC); actives raise or lower the signal
Method in brief: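 Human vascular endothelium from umbilical vein; P-selectin measured by ELISA at 24 h post-dose, with cytotoxicity checked by sulforhodamine B total-protein staining in parallel cultures (0.1% SRB after 10% TCA fixation, read at 560 nm).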

[14] = BSK_4H_SRB: Viability Assessment in the BioMAP Diversity Plus: 4H Assay (AID 2283027); settings: primary human endothelial cells (HUVEC);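 further: cells exposed to compound for 24 h before staining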;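 on AC50: curves fitted both ways versus DMSO so AC50 may be loss or gain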
Method in brief: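 Human umbilical vein endothelial cells were dosed with chemical and, after 24 h, fixed with 10% TCA, stained with 0.1% sulforhodamine B, and read at 560 nm to give total protein as a cytotoxicity measure. Bidirectional fitting relative to DMSO control.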

[15] = BSK_BE3C_SRB: Viability Assessment in the BioMAP Diversity Plus: BE3C Assay (AID 2283028); settings: primary human bronchial epithelial cells;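 on AC50: fitted both ways so AC50 may mark signal gain or loss versus DMSO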
Method in brief: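 Overt cytotoxicity was assessed as total protein in confluent human primary bronchial epithelial cultures 24 h after chemical addition, using 0.1% sulforhodamine B staining read at 560 nm.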

[16] = read-out: Thrombomodulin, THBD (gene 7056); test: BSK_3C_Thrombomodulin: BioMAP Diversity Plus: 3C Assay for Thrombomodulin Biomarker Activity (AID 2283029); settings: primary human endothelial cells (HUVEC); actives raise or lower the signal
Method in brief: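 Thrombomodulin ELISA, human primary HUVEC, 24 h post-dose; data fitted in both directions relative to DMSO.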

[17] = read-out: Urokinase-type plasminogen activator receptor (uPAR), PLAUR (gene 5329); test: BSK_4H_uPAR: BioMAP Diversity Plus: 4H Assay for Urokinase-type plasminogen activator receptor (uPAR) Biomarker Activity (AID 2283030); settings: primary human endothelial cells (HUVEC); actives raise or lower the signal
Method in brief: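 Chemicals are dosed onto human vascular endothelial primary cells (umbilical vein). After 24 h, uPAR is read by ELISA. Gain or loss of signal is fitted relative to DMSO.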

[18] = read-out: Matrix Metallopeptidase 1 (MMP1), MMP1 (gene 4312); test: BSK_BE3C_MMP1: BioMAP Diversity Plus: BE3C Assay for Matrix Metallopeptidase 1 (MMP1) Biomarker Activity (AID 2283024); settings: primary human bronchial epithelial cells; actives raise or lower the signal
Method in brief: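 Dose cells, wait 24 h, run MMP1 ELISA; cells are human bronchial epithelial primaries. Both increases and decreases relative to DMSO counted.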

[19] = read-out: Human Leukocyte Antigen - DR isotype (HLADR), HLA-DRA (gene 3122); test: BSK_3C_HLADR: BioMAP Diversity Plus: 3C Assay for Human Leukocyte Antigen - DR isotype (HLADR) Biomarker Activity (AID 2283019); settings: primary human endothelial cells (HUVEC); actives raise or lower the signal
Method in brief: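 Endothelial cells from human umbilical vein are treated with test chemical; after 24 h, HLA-DR levels are measured by ELISA. Data are fitted in both directions using DMSO as the baseline.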

Measured: AC50

E-selectin (Homo sapiens), sequence (P16581 whole entry, looked up): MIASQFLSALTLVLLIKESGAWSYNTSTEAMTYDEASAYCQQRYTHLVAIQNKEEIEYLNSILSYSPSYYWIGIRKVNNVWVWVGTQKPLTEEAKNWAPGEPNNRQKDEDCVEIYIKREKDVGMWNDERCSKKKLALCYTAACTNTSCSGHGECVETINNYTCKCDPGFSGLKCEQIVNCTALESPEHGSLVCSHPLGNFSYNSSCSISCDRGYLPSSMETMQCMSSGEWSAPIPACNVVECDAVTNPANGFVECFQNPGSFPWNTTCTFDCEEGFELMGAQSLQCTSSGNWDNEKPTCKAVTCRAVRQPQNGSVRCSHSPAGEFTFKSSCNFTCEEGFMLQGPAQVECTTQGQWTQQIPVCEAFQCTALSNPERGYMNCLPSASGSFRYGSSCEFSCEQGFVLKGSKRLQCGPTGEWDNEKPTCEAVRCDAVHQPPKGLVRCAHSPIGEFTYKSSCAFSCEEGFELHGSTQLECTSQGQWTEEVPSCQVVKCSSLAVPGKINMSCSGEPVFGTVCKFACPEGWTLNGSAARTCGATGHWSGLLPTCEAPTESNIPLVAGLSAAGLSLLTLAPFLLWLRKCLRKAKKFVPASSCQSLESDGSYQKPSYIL

CC(C)C1CCC(Cc2ccc(Cl)cc2)C1(O)Cn1cncn1 (stereo unspecified)
inactive: [1] | [2] | [3] | [4]

CN(CCCC(=O)c1cccnc1)N=O
inactive: [1] | [2] | [3] | [4]

Oc1ccc(-c2ccccc2)cc1
not listed: [18] | [19]
inactive: all other assays above

CCC(C)(C)c1ccc(O)c(C(C)(C)CC)c1
active: [1] 33.4 µM | [2] 9.09 µM | [3] 45.8 µM | [5] 10.4 µM | [6] 32.5 µM | [7] 9.92 µM | [8] 11.1 µM | [9] 8.88 µM | [10] 13.3 µM | [4] 55 µM | [11] 7.65 µM | [12] 6.71 µM | [13] 7.72 µM | [14] 11.7 µM | [15] 28.8 µM | [16] 34.5 µM | [17] 11.4 µM

O=C(O)C(Cl)(Cl)Cl
not listed: [19]
inactive: all other assays above

Oc1c(I)cc(I)cc1I
active: [3] 7.66 µM | [5] 11.3 µM | [6] 8.87 µM | [7] 11.9 µM | [8] 20 µM | [19] 9.5 µM | [9] 11.5 µM | [10] 34.9 µM | [11] 10.3 µM | [12] 13 µM | [13] 12.7 µM | [14] 20 µM | [17] 12.7 µM
inactive: [1] | [2] | [4] | [15] | [16]

ClC(Cl)=C(Cl)C(Cl)=C(Cl)Cl
active: [5] 14.5 µM | [6] 36.7 µM | [7] 31.4 µM | [8] 31.6 µM | [9] 32.4 µM | [10] 36.5 µM | [11] 34.4 µM | [18] 20 µM | [12] 37.5 µM | [13] 33.6 µM | [14] 34.2 µM | [15] 31.2 µM | [17] 32.2 µM
inactive: [1] | [2] | [3] | [16]

BrCCBr
active: [2] 48.2 µM
not listed: [18]
inactive: all other assays above

CCN1CCC2(CC1)COc1cc3c(cc12)N(C(=O)c1ccc(-c2ccc(-c4nnc(C)o4)cc2C)cc1)CC3
active: [5] 28 µM | [6] 13.8 µM | [7] 14 µM | [8] 26 µM | [9] 18.4 µM | [10] 32.3 µM | [11] 6.23 µM | [12] 6.51 µM | [13] 12 µM | [14] 23.1 µM | [15] 12.9 µM | [17] 18.7 µM
inactive: [1] | [2] | [4] | [16]

COP(=S)(OC)Oc1c(Cl)cc(C)cc1Cl
inactive: [1] | [6] | [9] | [10] | [4] | [15] | [16] | [17]
active: [2] 22 µM | [5] 29 µM | [7] 31.4 µM | [8] 3.97 µM | [19] 20 µM | [11] 30.3 µM | [12] 37.5 µM | [13] 33.4 µM | [14] 20 µM

CC1CN1P(=O)(N1CC1C)N1CC1C (stereo unspecified)
inactive: [1] | [2] | [3] | [4]

C1CCC(NC2CCCCC2)CC1
inactive: [1] | [2] | [3] | [4]

ClCc1cccnc1
inactive: [1] | [2] | [3] | [4]

CCOP(=S)(OCC)SCSP(=S)(OCC)OCC
active: [2] 12.4 µM
not listed: [4] | [19]
inactive: all other assays above

C[C@@H]1C[C@@H]([C@H](O)CC2CC(=O)NC(=O)C2)C(=O)[C@@H](C)C1
active: [5] 2.4 µM | [6] 10.7 µM | [7] 8.41 µM | [8] 4.06 µM | [19] 3.85 µM | [9] 6.06 µM | [10] 20.1 µM | [11] 4.82 µM | [18] 2.51 µM | [12] 9.24 µM | [13] 3.9 µM | [14] 7.08 µM | [17] 4.3 µM
inactive: [1] | [2] | [3] | [15] | [16]

CC(=O)C(Cl)C(=O)N(C)C (stereo unspecified)
active: [5] 20 µM | [6] 20 µM | [7] 20 µM | [8] 20 µM | [9] 11.7 µM | [12] 37.5 µM | [13] 15.6 µM
not listed: [19]
inactive: all other assays above
